About 7,900 targets were measured; listed, in parts, are those with a hit and a random draw of the rest. About 0.6% of all pairs of compound and target were hits. Unmarked numbers belong to inactive results.
Key:
Test in all cases: log2 fold change, soluble protein after heating vs DMSO (PISA); higher = thermal stabilisation; K562 cells, 10 uM, 30 min; active = over 0.2 and 3.5 SD of the protein, either way, in both replicates (recomputed)
saracatinib = compound: CN1CCN(CCOc2cc(OC3CCOCC3)c3c(Nc4c(Cl)ccc5c4OCO5)ncnc3c2)CC1 [saracatinib]
Outline: (§1)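 Quantification of soluble protein used TMTpro 16plex LC-MS/MS, with channel sums equalised. Samples were the supernatant after 21,000xg for 90 min of pooled aliquots from K562 cells (2×10^6 cells/mL) treated with 10 μM compound for 30 min, heated for 3 min over 48°C-58°C, and extracted in PBS with 0.5% NP-40 at 4°C. Values, from duplicates, describe thermal stability against control samples on a log2 fold-change scale.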

sotrastaurin = compound: CN1CCN(c2nc(C3=C(c4c[nH]c5ccccc45)C(=O)NC3=O)c3ccccc3n2)CC1 [sotrastaurin]
Outline: as §1

alvocidib = compound: CN1CC[C@H](c2c(O)cc(O)c3c(=O)cc(-c4ccccc4Cl)oc23)[C@H](O)C1 [alvocidib]
Outline: as §1

Tubastatin A = compound: CN1CCc2c(c3ccccc3n2Cc2ccc(C(=O)NO)cc2)C1 [Tubastatin A]
Outline: as §1

[1] = compound: CNC(=O)C1=CC=CC=C1NC2=NC(=NC=C2Cl)NC3=C(C=C(C=C3)N4CCOCC4)OC
Outline: as §1

defactinib = compound: CNC(=O)c1ccc(Nc2ncc(C(F)(F)F)c(NCc3nccnc3N(C)S(C)(=O)=O)n2)cc1 [defactinib]
Outline: as §1

rucaparib = compound: CNCc1ccc(-c2[nH]c3cc(F)cc4c3c2CCNC4=O)cc1 [rucaparib]
Outline: as §1

[2] = compound: CNc1nc(-c2ccc3c(N)n[nH]c3c2)cc(N2C[C@@H](C(=O)NC3CCCCC3)CC[C@H]2C)n1
Outline: as §1

encorafenib = compound: COC(=O)N[C@@H](C)CNc1nccc(-c2cn(C(C)C)nc2-c2cc(Cl)cc(NS(C)(=O)=O)c2F)n1 [encorafenib]
Outline: as §1

[3] = compound: COC(=O)[C@H](CCSC)NC(=O)C1=C(C=C(C=C1)NC[C@H](CS)N)C2=CC=CC=C2
Outline: as §1

[4] = compound: COC1=CC=C(C=C1)CN2C=CC3=C2C=C(C=C3)C(=O)NO
Outline: as §1

filanesib = compound: CON(C)C(=O)N1N=C(c2cc(F)ccc2F)S[C@@]1(CCCN)c1ccccc1 [filanesib]
Outline: as §1

zotarolimus = compound: CO[C@H]1C[C@@H]2CC[C@@H](C)[C@@](O)(O2)C(=O)C(=O)N2CCCC[C@H]2C(=O)O[C@H]([C@H](C)C[C@@H]2CC[C@H](n3cnnn3)[C@H](OC)C2)CC(=O)[C@H](C)/C=C(\C)[C@@H](O)[C@@H](OC)C(=O)[C@H](C)C[C@H](C)/C=C/C=C/C=C/1C [zotarolimus]
Outline: as §1

idasanutlin = compound: COc1cc(C(=O)O)ccc1NC(=O)[C@@H]1N[C@@H](CC(C)(C)C)[C@](C#N)(c2ccc(Cl)cc2F)[C@H]1c1cccc(Cl)c1F [idasanutlin]
Outline: as §1

alisertib = compound: COc1cc(Nc2ncc3c(n2)-c2ccc(Cl)cc2C(c2c(F)cccc2OC)=NC3)ccc1C(=O)O [alisertib]
Outline: as §1

[5] = compound: COc1cc2nc(-c3cc(F)ccc3O)nc(N[C@@H]3CNC[C@H]3C(C)(C)O)c2cc1OC
Outline: as §1

gefitinib = compound: COc1cc2ncnc(Nc3ccc(F)c(Cl)c3)c2cc1OCCCN1CCOCC1 [gefitinib]
Outline: as §1

[6] = compound: COc1cccc2cc(-c3nc([C@H]4CC[C@H](C(=O)O)CC4)n4ncnc(N)c34)[nH]c12
Outline: as §1

lapatinib = compound: CS(=O)(=O)CCNCc1ccc(-c2ccc3ncnc(Nc4ccc(OCc5cccc(F)c5)c(Cl)c4)c3c2)o1 [lapatinib]
Outline: as §1

pictilisib = compound: CS(=O)(=O)N1CCN(Cc2cc3nc(-c4cccc5[nH]ncc45)nc(N4CCOCC4)c3s2)CC1 [pictilisib]
Outline: as §1

Sequence of UniProt Q9Y679 (Q9Y679 whole entry, looked up): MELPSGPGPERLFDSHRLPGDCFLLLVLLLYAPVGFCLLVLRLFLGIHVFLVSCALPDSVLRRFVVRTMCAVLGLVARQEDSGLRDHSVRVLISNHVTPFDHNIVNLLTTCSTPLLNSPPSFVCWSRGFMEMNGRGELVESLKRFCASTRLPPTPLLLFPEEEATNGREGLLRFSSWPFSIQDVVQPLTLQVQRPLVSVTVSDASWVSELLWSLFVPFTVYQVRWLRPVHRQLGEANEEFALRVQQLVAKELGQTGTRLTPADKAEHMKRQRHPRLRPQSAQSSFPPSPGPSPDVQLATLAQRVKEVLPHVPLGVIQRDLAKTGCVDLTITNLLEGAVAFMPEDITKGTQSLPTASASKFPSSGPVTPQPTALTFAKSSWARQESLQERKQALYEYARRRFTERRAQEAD
Sequence of UniProt P35670 (P35670 whole entry, looked up): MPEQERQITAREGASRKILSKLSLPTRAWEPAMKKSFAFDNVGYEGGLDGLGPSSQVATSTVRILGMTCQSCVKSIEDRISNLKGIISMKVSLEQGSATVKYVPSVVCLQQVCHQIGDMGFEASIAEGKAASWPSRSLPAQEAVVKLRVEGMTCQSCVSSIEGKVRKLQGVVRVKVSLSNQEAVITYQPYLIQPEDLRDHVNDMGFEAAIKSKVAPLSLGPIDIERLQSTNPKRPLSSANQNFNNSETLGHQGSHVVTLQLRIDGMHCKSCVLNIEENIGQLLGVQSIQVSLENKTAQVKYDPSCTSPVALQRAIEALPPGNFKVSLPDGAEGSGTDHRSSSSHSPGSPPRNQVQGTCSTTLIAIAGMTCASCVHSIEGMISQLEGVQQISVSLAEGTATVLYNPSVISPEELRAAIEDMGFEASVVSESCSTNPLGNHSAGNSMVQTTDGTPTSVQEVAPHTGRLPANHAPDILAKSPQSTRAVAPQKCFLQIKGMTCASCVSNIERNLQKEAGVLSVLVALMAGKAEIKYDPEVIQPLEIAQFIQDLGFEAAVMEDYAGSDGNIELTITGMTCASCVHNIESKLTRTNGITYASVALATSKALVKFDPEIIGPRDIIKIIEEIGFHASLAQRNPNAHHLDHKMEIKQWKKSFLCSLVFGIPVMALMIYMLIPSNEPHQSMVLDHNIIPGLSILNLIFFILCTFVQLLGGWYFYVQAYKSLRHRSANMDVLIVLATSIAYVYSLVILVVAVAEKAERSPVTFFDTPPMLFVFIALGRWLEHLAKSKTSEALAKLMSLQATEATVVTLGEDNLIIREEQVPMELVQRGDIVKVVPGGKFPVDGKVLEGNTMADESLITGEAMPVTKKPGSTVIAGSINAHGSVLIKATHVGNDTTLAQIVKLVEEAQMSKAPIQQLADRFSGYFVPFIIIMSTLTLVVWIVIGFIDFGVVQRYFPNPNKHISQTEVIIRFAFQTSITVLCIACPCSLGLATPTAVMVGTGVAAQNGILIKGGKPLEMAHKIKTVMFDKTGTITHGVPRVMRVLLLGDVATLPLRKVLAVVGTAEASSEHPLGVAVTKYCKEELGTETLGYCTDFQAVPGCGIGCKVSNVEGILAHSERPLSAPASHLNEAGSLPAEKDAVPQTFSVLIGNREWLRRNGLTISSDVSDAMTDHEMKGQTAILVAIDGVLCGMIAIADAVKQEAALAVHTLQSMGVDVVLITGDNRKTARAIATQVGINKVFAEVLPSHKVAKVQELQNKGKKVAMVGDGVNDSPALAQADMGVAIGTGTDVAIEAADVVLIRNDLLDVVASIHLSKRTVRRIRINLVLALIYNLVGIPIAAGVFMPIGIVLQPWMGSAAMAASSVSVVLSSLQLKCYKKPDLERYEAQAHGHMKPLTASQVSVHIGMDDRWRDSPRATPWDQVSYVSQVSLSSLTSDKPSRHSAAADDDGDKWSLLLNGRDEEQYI
Sequence of UniProt Q8N6S5 (Q8N6S5 whole entry, looked up): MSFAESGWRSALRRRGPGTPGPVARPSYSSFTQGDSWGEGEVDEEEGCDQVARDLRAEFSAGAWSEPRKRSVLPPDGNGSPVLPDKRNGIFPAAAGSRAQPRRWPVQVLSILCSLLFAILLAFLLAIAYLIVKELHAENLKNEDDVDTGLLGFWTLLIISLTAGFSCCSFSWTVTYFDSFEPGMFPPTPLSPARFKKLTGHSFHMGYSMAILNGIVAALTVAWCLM
Sequence of UniProt P31939 (P31939 whole entry, looked up): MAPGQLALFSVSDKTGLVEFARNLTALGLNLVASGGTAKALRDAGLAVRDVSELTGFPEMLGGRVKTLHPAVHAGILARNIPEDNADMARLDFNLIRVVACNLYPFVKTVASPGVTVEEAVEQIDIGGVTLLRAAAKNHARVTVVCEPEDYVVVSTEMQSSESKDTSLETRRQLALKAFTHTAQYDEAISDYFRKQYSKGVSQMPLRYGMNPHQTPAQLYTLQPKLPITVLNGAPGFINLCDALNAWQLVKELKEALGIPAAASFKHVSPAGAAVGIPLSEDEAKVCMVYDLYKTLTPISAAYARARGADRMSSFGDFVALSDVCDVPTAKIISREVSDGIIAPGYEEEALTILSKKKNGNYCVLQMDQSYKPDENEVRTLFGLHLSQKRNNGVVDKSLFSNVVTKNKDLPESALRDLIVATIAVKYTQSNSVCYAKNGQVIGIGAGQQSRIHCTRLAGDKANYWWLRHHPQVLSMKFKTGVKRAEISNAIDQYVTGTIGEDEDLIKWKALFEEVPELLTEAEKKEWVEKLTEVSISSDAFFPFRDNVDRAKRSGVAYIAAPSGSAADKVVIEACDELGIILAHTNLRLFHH
Sequence of UniProt P31751 (P31751 whole entry, looked up): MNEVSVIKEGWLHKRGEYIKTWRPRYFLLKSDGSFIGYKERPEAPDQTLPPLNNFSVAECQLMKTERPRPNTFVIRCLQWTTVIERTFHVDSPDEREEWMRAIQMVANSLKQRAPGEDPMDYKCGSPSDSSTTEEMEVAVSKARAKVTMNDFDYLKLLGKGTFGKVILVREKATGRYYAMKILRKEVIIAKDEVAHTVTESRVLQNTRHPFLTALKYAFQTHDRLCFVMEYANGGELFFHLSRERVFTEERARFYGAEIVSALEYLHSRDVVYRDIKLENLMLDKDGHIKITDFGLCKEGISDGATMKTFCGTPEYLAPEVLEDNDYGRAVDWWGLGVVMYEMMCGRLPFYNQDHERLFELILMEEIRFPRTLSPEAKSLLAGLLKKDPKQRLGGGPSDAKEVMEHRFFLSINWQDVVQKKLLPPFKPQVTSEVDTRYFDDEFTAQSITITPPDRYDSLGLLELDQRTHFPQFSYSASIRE
Sequence of UniProt Q99798 (Q99798 whole entry, looked up): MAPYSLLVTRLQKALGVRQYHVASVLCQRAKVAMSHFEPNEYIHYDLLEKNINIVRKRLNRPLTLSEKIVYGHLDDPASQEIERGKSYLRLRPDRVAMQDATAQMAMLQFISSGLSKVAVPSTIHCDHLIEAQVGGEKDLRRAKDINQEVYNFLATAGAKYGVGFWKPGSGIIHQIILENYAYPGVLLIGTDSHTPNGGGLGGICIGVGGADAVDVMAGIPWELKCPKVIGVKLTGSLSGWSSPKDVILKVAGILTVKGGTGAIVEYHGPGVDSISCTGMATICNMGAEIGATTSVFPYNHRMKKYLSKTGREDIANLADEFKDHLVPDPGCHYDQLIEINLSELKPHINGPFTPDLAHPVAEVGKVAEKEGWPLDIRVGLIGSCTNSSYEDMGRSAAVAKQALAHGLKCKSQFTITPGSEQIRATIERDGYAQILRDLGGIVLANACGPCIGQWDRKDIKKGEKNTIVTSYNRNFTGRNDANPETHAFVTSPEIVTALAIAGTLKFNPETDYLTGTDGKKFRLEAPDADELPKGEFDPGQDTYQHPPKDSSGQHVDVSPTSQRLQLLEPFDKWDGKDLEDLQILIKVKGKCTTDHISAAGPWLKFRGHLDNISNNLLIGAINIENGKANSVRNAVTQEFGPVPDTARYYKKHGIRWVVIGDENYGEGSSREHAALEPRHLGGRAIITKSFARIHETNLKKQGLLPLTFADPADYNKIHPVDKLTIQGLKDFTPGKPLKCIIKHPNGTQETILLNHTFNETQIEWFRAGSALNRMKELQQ
Sequence of UniProt P10398 (P10398 whole entry, looked up): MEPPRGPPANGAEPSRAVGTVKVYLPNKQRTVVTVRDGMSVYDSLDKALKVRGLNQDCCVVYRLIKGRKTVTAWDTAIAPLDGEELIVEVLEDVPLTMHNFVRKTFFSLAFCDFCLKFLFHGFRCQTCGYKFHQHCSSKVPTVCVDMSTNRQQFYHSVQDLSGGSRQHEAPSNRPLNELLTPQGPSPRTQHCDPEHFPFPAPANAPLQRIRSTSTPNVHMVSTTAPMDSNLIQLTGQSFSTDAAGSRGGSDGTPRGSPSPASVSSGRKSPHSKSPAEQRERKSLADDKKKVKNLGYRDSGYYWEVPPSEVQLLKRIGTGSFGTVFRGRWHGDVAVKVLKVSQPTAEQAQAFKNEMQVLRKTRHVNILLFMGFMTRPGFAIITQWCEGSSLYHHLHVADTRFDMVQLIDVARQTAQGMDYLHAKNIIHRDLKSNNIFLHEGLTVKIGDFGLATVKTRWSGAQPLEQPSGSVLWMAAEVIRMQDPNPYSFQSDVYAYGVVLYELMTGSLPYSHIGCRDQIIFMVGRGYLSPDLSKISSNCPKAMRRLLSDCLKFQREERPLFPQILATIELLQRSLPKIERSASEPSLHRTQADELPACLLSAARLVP
Sequence of UniProt Q9BTE6 (Q9BTE6 whole entry, looked up): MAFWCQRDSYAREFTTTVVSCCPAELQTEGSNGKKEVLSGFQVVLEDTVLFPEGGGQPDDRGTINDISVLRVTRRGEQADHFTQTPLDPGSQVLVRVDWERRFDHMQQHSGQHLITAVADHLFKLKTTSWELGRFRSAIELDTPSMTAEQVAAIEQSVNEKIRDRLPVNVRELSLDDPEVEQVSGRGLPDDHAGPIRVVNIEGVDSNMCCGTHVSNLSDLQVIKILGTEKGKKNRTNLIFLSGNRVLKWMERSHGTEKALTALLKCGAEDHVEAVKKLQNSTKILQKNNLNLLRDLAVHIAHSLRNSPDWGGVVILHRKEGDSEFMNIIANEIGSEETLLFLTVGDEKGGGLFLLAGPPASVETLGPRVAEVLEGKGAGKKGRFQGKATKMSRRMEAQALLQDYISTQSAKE

Target	log2 fold change (saracatinib)	log2 fold change (sotrastaurin)	log2 fold change (alvocidib)	log2 fold change (Tubastatin A)	log2 fold change [1]	log2 fold change (defactinib)	log2 fold change (rucaparib)	log2 fold change [2]	log2 fold change (encorafenib)	log2 fold change [3]	log2 fold change [4]	log2 fold change (filanesib)	log2 fold change (zotarolimus)	log2 fold change (idasanutlin)	log2 fold change (alisertib)	log2 fold change [5]	log2 fold change (gefitinib)	log2 fold change [6]	log2 fold change (lapatinib)	log2 fold change (pictilisib)
ATP7B (UniProt P35670)	0.069	0.005	-0.085	0.01	-0.019	-0.011	-0.044	0.005	0.052	-0.021	-0.02	0.087	-0.075	-0.233 (active)	-0.02	-0.011	0.028	0.026	0.061	0.061
ARFGEF1 (UniProt Q9Y6D6)	0.037	0.039	-0.055	0.013	0.094	0.007	0.011	0.059	0.048	-0.038	0.043	0.014	0.111	-0.092	-0.075	0.246 (active)	0.06	0.016	0.116	0.006
ARL6IP6 (UniProt Q8N6S5)	0.192	0.005	-0.082	-0.014	-0.099	-0.053	0.009	0.004	0.015	-0.035	-0.113	-0.014	-0.03	-0.088	0.004	-0.042	-0.021	0.036	0.004	0.005
AURKA (UniProt O14965)	-0.019	-0.02	-0.03	0.011	0.974 (active)	0.722 (active)	0.073	0.201	0.033	0.071	0.021	0.009	-0.021	-0.095	1.36 (active)	0.048	-0.03	0.01	0.025	0.055
AARSD1 isoform 3 (UniProt Q9BTE6)	-0.009	-0.113	-0.016	-0.336 (active)	0.081	-0.071	-0.077	-0.037	0.08	0.004	-0.47 (active)	-0.013	0.012	0.076	-0.067	-0.012	0.083	-0.081	0.045	0.029
ATRN (UniProt O75882)	0.05	-0.047	-0.024	0.012	-0.017	-0.065	0.022	0.12	-0.05	0.045	-0.243	-0.037	0	-0.032	0.095	-0.004	0.108	0.111	0.043	0.153
ARAF (UniProt P10398)	0.037	-0.022	0.013	-0.004	-0.084	-0.023	0.01	0.023	0.177	-0.067	0	-0.022	0.06	0.006	0.076	-0.274 (active)	0.076	0.06	0.076	-0.175
AKT2 (UniProt P31751)	-0.012	-0.068	-0.005	0.01	0.042	-0.009	-0.058	-0.102	0.015	0.013	0.008	-0.056	-0.01	-0.121	-0.041	0.008	-0.012	-0.231	0.04	0.044
ACIN1 (UniProt Q9UKV3)	-0.027	-0.01	-0.057	0.032	-0.165	-0.253 (active)	-0.017	-0.054	-0.038	0.003	0.019	0.073	0.028	0.099	-0.082	-0.062	0.041	0.006	0.034	0.03
AUP1 (UniProt Q9Y679)	0.052	-0.116	-0.062	0.031	-0.062	-0.015	-0.04	-0.041	0.029	-0.037	-0.069	-0.269 (active)	-0.014	-0.022	-0.013	-0.163	-0.034	0.022	-0.007	-0.059
ABHD17A isoform 2 (UniProt Q96GS6)	0.002	0.01	0.04	0.065	-0.595 (active)	-0.008	0.017	-0.052	0.104	0.059	-0.194	0.086	0.012	0.034	0.032	0.069	0.081	0.027	-0.038	0.077
ATP5ME (UniProt P56385)	0.026	0.009	0.04	-0.009	-0.006	0.029	-0.022	-0.069	-0.07	0.023	-0.023	-0.053	0.002	-0.024	-0.027	-0.04	0.021	0.063	-0.001	0.019
ATP23 (UniProt Q9Y6H3)	0.029	0.04	-0.031	-0.056	0.055	0.028	0.096	0.041	0.001	0.01	0.003	-0.082	0.005	0.032	-0.033	-0.096	-0.062	0.067	0.007	0.018
ACO2 (UniProt Q99798)	0.005	-0.017	-0.107	-0.021	0.016	-0.083	-0.034	0.021	0.027	-0.037	-0.101	-0.081	0.015	-0.086	-0.016	0.036	0.008	0.071	-0.018	0.041
ATIC (UniProt P31939)	-0.013	-0.001	-0.064	0.008	0.087	-0.059	-0.05	0.044	-0.011	-0.028	0.047	-0.039	0.046	-0.03	-0.092	-0.027	0.114	-0.008	-0.001	-0.008

Source: the supplement of paper PMC10849652
